Screening data from PubChem.
In the library only some 7.2% were active in any assay of this set; here they are far more common.
FMDV antiviral: foot and mouth disease virus antiviral activity. Potency, µM (highest dose often 57.9 µM), actives largely listed as inhibitors. FMDV antiviral cell-based qHTS. AID 1159524. hit rate 1.2% among 410,000; calls by dose curve; tested in HEK293T cells; further: read-out not given here; nearly all actives have a fitted effect of over 45% in size
RE007 growth inh: less growth of the S. pombe RE007 Vpr strain | S. pombe RE007 Vpr strain, BacTiter-Glo ATP luminescence, 24 h | Potency, µM (doses to about 92.2 µM), most hits filed as inhibitors | hit rate 0.21% among 360,000 | AID 651644; active means well fitted falling curve with a large enough effect; inconclusive means small, poorly fitted or top-dose-only effect; inactive means no such curve, though single readings can be large or run the other way; further: nearly all actives have a fitted effect of over 50% in size
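Fission yeast strain RE007, carrying one chromosomally integrated HIV-1 vpr copy, was seeded at OD 0.01 in PMG+AL medium with 23 nL pinned compound. After 24 h at 30 °C and 99% humidity, viability was read by BacTiter-Glo luminescence.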
Lassa entry inh: Lassa virus entry inhibition; Lassa virus pseudotype entry inhibition, cell reporter; Potency, µM (top dose mostly 37.9 µM), usual class: inhibitors; hit rate 1.2% among 300,000; calls by dose curve; tested in HEK293 cells; further: nearly all actives have a fitted effect of over 50% in size
Sm TGR inh: blocks Schistosoma mansoni thioredoxin glutathione reductase. hit rate 3% among 360,000. Potency, µM (titrated, usually from 114 µM), usual class: inhibitors. purified TGR, DTNB reduction, TNB absorbance 405 nm; further: nearly all actives have a fitted effect of over 60% in size
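TGR 20 nM + NADPH 100 uM (dispensed conc.), cpd preinc 15 min RT; start with NADPH (500 uM addition) then DTNB (15 mM addition). Kinetic TNB absorbance, 405 nm filter. Four-parameter Hill fit across titration.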
Marburg entry inh: Marburg virus entry inhibition; Marburg virus pseudotyped entry inhibition, cell reporter; Potency, µM (titrated, usually from 37.8 µM), actives largely listed as inhibitors; hit rate 1.8% among 300,000; AID 540276; calls by dose curve; tested in HEK293 cells
HCV inhibitor: blocks hepatitis C virus. AID 651820. Potency, µM (series often up to 41.8 µM), actives largely listed as inhibitors. Huh7.5.1 HCVcc-Cre infection, luciferase reporter, 44 h. hit rate 3.4% among 340,000
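Cells (1,000/well) were plated 4 h before compound, then infected with HCVcc-Cre virus (~0.5 moi). After 44 h further culture, infection was read as luciferase luminescence following a 15 min substrate incubation at room temperature.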
Hits are given with their value; 0 = inactive; ? = inconclusive; - = no result shown; [ ] = dose if it differs, or a comment. Unless noted, the call rests on the fitted dose curve; in most records, active means well fitted curve in the direction sought with a large enough effect; inconclusive means small, poorly fitted or top-dose-only effect, or another doubt; inactive means no such curve, though single readings can be large; an effect the other way counts as inactive or inconclusive.

SMILES	FMDV antiviral	RE007 growth inh	Lassa entry inh	Sm TGR inh	Marburg entry inh	HCV inhibitor
Cc1ccc(/C=C2\C(=O)Nc3ccccc32)o1	0	0	0	25µM	0	?
COc1ccccc1Cc1nc2ccccc2nc1SCC(=O)N(C)c1ccc(F)cc1	0	-	0	0	-	-
COc1cccc(CN2C(=O)N(c3ccc(C)cc3)C(=O)C2CC(=O)Nc2cc(OC)cc(OC)c2)c1 (stereo unspecified)	0	-	?	0	-	-
O=C(NNc1nc2ccc(F)cc2s1)c1cccc(F)c1	0	0	?	0	11µM	?
COCCCN(C(C)=O)c1nc(-c2ccc(OC)cc2)cs1	0	0	10.3µM	0	?	?
Cc1ccc(/C=C2/SC(=S)N(C3CCCCC3)C2=O)o1	0	0	0	45µM	0	0
CCOC(=O)c1cccc(NC(=O)Cc2ccc(NC(=O)N3CCCCc4ccccc43)cc2)c1	0	-	0	0	-	-
COC(=O)c1cc(CSc2nnc(-c3ccccc3)c(-c3ccccc3)n2)oc1C	0	?	?	0	?	25µM
COC(=O)c1c(NC(=O)/C=C/C(=O)O)sc(C)c1-c1ccc(C)cc1	0	?	?	-	?	0
CCC(C(=O)NC1CCCC1)N(Cc1ccccc1Cl)C(=O)c1snc(C(N)=O)c1N (stereo unspecified)	0	0	-	0	?	?
COc1ccc(C(=O)CSc2ccc(-c3ccccc3)nn2)cc1	0	0	0	0	0	0
CCNC(=S)NCCC1=c2ccccc2=N/C1=C\c1c(O)n(C)c(=O)n(C)c1=O	40µM	0	-	?	-	0
CC(=O)c1cccc(NC(=S)NC2CC2)c1	0	0	0	40µM	?	0
CC1=C[C@@H](C)OC2(C1)C(=O)N(CC1CC1)c1cccc(Br)c12 (stereo partly specified)	-	-	-	-	0	-
CC(C)N=C1NN=C(c2cccs2)C(CC(=O)O)S1 (stereo unspecified)	0	0	0	16µM	0	0
O=C(NCCc1csc(-c2cccc(F)c2)n1)c1ccc(Br)o1	?	-	0	0	-	-
Cc1nn(-c2ccc(N3CCCC3)nn2)c(C)c1CCC(=O)NCc1ccc(OC(C)C)cc1	0	-	0	0	-	-
CCOc1ccc(CNC(=O)Cn2nc(C)c3nn(-c4ccc(Cl)cc4)c(C)c3c2=O)cc1	0	-	?	0	-	-
Cc1cccc(-c2ccc3ncnc(NCc4cccs4)c3c2)c1	25µM	-	-	0	-	-
O=C(Nc1cccc2ncccc12)c1ccc(Br)c([N+](=O)[O-])c1	0	0	?	0	?	12.6µM
O=C(CN1CCC(c2nc3ccccc3s2)CC1)NCc1cccs1	16µM	0	?	0	?	3.2µM
COc1ccccc1NS(=O)(=O)c1cc(NC(=O)C(C)C)ccc1N1CCCCC1	0	0	?	0	0.79µM	?
COc1cccc(N=CC2=C(O)CCCC2=O)c1	0	40µM	0	0	?	0
O=C(c1cccnc1)C1CCCN(Cc2ccc3c(c2)CN(C(=O)c2cnccn2)CCO3)C1 (stereo unspecified)	0	-	-	-	-	-
CC1=C(C(=O)OC2CCCCCC2)C(c2c(F)cccc2Cl)CC(=O)N1 (stereo unspecified)	?	-	0	0	?	-
SMILES	FMDV antiviral	RE007 growth inh	Lassa entry inh	Sm TGR inh	Marburg entry inh	HCV inhibitor
COc1ccc(NC(=O)CSc2ccccc2)c([N+](=O)[O-])c1	0	0	0	0	?	0
COc1ccc(/C=N/NC(=O)c2ccco2)cc1Cn1nc(C)c([N+](=O)[O-])c1C	?	0	0	0	?	0
CCOC(=O)C1(Cc2cccc(OC)c2)CCN(Cc2ccc(OC)c(OC)c2)CC1	0	0	?	-	4.5µM	11µM
CCCCn1nc(NC(=O)c2cccs2)c2cc3cc(OC)ccc3nc21	0	0	0	0	?	10µM
COCCN1CCN(C(=O)c2cnn(-c3ncc4c(n3)-c3ccc(OC)cc3CC4)c2C2CC2)CC1	0	-	-	-	-	-
CCN(CC)c1ccc(/C=N/NC(=O)c2cccc(S(=O)(=O)Nc3ccccc3OC)c2)cc1	0	0	-	0	-	11µM
COc1ccc(-c2c(C#CC(C)(C)O)c3ccccc3n2C)cc1	0	0	-	-	-	?
CCN(CC)CCCN(C(=O)c1ccc(OC)cc1)c1nc(-c2ccc(OC)cc2)cs1	0	0	?	0	?	?
CCCC(C(=O)NC1CCCC1)N(Cc1ccccc1Cl)C(=O)c1snc(C(N)=O)c1N (stereo unspecified)	0	0	0	0	10µM	0
CCC1CCc2sc(C(=O)NCc3ccccn3)cc2C1 (stereo unspecified)	0	0	0	0	?	0
FC(F)(F)c1ccc(N2CCOCC2)c(Nc2nc3ccccc3n3cnnc23)c1	0	0	?	0	4.1µM	?
O=C(N/N=C/c1ccncc1)c1ccccc1[N+](=O)[O-]	0	0	0	0	?	0
COc1ccccc1NS(=O)(=O)c1cccc(C(=O)N/N=C/c2ccc3c(c2)OCCO3)c1	0	0	0	0	0	0
COC(=O)[C@@H]1[C@@H](C(=O)OC)C2(c3ccccc3-c3ccccc32)N(c2ccc(Cl)cc2)N1C#N	3.5µM	0	?	2.8µM	10µM	1.8µM
Cc1cc(N(CCCl)CCCl)ccc1C=Cc1ccncn1	0	0	?	-	3.98µM	?
Cc1ccc(C(=O)NC(=S)NCC2CCCO2)cc1Br (stereo unspecified)	0	?	0	56.2µM	?	?
